Data taken from PubChem BioAssay.
Activity calls are given as the source filed them. Unless noted, no stated cut-off is given here; in the data, active means inhibition above about 80%; inactive means the rest.

How the values were obtained:
[1] = growth inhibition, single agent or in combination, cell-based, chromothripsis tumors, cisplatin or BGB combos (AID 1671449); details: LFS_MB_P medulloblastoma cells;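 further: cells exposed for 96 hours; 0% = vehicle DMSO and 100% = killing by high DMSO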
[2] = growth inhibition, single agent and combos, cell-based, chromothripsis tumors, cisplatin or BGB combos (AID 1671450); details: HDN33 neuroblastoma cells, stronger effect = higher value;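 further: cells exposed to compound for four days; 0% = vehicle DMSO and 100% = cell killing by high DMSO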
[3] = growth inhibition, single agents and combos, ICB984, cell-based, cisplatin or BGB combos, synergistic combos for chromothripsis tumors (AID 1671451; call rule not given here;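 further: cells exposed for 96 hours before readout; 0% = vehicle DMSO and 100% = killing by high DMSO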); details: ICB984 medulloblastoma cells, drug combinations, stronger effect = higher value
[4] = growth inhibition, single agents and combos, LFS_MB_1R, cell-based, cisplatin or BGB combos, synergistic combos for chromothripsis tumors (AID 1671452); details: LFS_MB_1R medulloblastoma cells, stronger effect = higher value;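 further: cells exposed for 96 hours before readout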
[5] = growth inhibition, single agents and combos, HTB85, cell-based, BGB or cisplatin IC20 combos, synergistic combos for chromothripsis tumors (AID 1671453); details: HTB85 osteosarcoma cells, drug combinations, stronger effect = higher value;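 further: cells exposed for 96 hours before readout; 0% = vehicle DMSO and 100% = high DMSO killing control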
[6] = growth inhibition, single agents and combos, CRL2098, cell-based, BGB or cisplatin IC20 combos, synergistic combos for chromothripsis tumors (AID 1671454); details: CRL2098 osteosarcoma cells, drug combinations, stronger effect = higher value;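 further: cells exposed for 96 h before readout; 0% = vehicle DMSO and 100% = killing by high DMSO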
[7] = growth inhibition, single agents and combos, HD-MB03, cell-based, BGB or cisplatin IC20 combos, synergistic combos for chromothripsis tumors (AID 1671455; in the data active means inhibition above about 83%;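 further: 0% = vehicle DMSO and 100% = high DMSO as cytotoxic control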); details: HD-MB03 medulloblastoma cells, stronger effect = higher value
[8] = growth inhibition, single agents and combos, UWB1.289, cell-based, BGB or cisplatin combos, synergistic combos for chromothripsis tumors (AID 1671456); details: UWB1.289 ovarian carcinoma cells, stronger effect = higher value;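 further: cells exposed to compound for four days; 0% = vehicle DMSO and 100% = killing by high DMSO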
[9] = growth inhibition, single agents and combos, LFS_MB_2R, cell-based, cisplatin combos, synergistic combos for chromothripsis tumors (AID 1671457); details: LFS_MB_2R medulloblastoma cells, stronger effect = higher value;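 further: cells exposed to compound for four days before readout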
[10] = growth inhibition, MDA-MB-436, cell-based, BGB or cisplatin combos, synergistic combos for chromothripsis tumors (AID 1671458; call rule not given here;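 further: cells exposed for 96 hours; 0% = vehicle DMSO and 100% = killing by high DMSO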); details: MDA-MB-436 breast carcinoma growth inhibition, drug combinations, stronger effect = higher value
[11] = UWB1.289_BRCA1 ovarian cancer growth, cell-based, BGB or cisplatin combinations (AID 1671459); details: UWB1.289 BRCA1 ovarian carcinoma, drug combinations, stronger effect = higher value
[12] = drug combination toxicity in non-malignant astrocytes – cell-based, BGB or cisplatin IC20 combos, cytotoxicity control for chromothriptic childhood tumor combination screen (AID 1671460); details: Human astrocytes, viability inhibition, drug combinations, at 0.5 µM, stronger effect = higher value;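 further: cells exposed to compounds for 96 hours before viability readout; 0% = vehicle and 100% = killing control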
[13] = BT084 cell growth, single and combined drugs, ICGC_MB145, cisplatin and BGB IC40 combos (AID 1671461); details: BT084 medulloblastoma cells, drug combinations, stronger effect = higher value;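 further: cells exposed to drugs for 96 hours; 0% = vehicle DMSO and 100% = high DMSO full killing control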
[14] = RCMB18 cell growth, single agent and combined, cisplatin and BGB IC40 combos (AID 1671462); details: RCMB18 medulloblastoma cells, stronger effect = higher value;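 further: cells exposed to compound for four days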
[15] = CRL1545 cell growth, single agent and combined, cisplatin and BGB IC20 combos (AID 1671464); details: CRL1545 osteosarcoma cells, stronger effect = higher value;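 further: cells exposed to compound for 96 hours before readout; 0% = vehicle DMSO and 100% = high DMSO killing control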
[16] = at 0.5 µM, stronger effect = higher value
[17] = measured here: combination with BGB IC20, at 0.005 µM
[18] = measured here: combination with BGB IC40, at 0.005 µM
[19] = measured here: combination with BGB IC40, at 0.05 µM
[20] = measured here: combination with cisplatin, at 0.5 µM, stronger effect = higher value
[21] = measured here: combination with cisplatin, at 5 µM, stronger effect = higher value
[22] = measured here: with BGB IC20 combination, at 0.5 µM
[23] = measured here: with cisplatin IC20 combination, at 0.5 µM
[24] = measured here: 5 uM single agent, at 5 µM
[25] = measured here: combination with cisplatin, at 0.5 µM
[26] = measured here: combination with cisplatin, at 5 µM
[27] = measured here: with BGB IC20, at 0.5 µM
[28] = measured here: with BGB IC20, at 5 µM
[29] = measured here: with cisplatin IC20, at 0.5 µM
[30] = measured here: with cisplatin IC20, at 5 µM
[31] = measured here: combination with BGB at IC20, at 0.5 µM
[32] = measured here: combination with cisplatin at IC20, at 0.5 µM
[33] = measured here: combo with BGB at IC20, at 0.5 µM
[34] = measured here: combo with cisplatin at IC20, at 0.5 µM
[35] = measured here: inhibition with BGB combination, at 0.05 µM
[36] = measured here: inhibition with cisplatin combination, at 0.05 µM
[37] = measured here: BGB combination, at 0.5 µM
[38] = measured here: BGB combination, at 5 µM
[39] = measured here: cisplatin combination, at 0.5 µM
[40] = measured here: cisplatin combination, at 5 µM
[41] = BGB combination, concentration series, at 5 µM
[42] = cisplatin combination, concentration series, at 5 µM
[43] = measured here: combo with BGB IC20
[44] = measured here: combo with cisplatin IC20
[45] = cisplatin combination, at 0.5 µM
[46] = measured here: BGB IC40 combination 0.05 uM, at 0.05 µM
[47] = measured here: BGB IC40 combination, at 0.05 µM

In the case of `C[C@@H]1O[C@@H](O[C@@H]2[C@@H](O)[C@H](OCCc3ccc(O)c(O)c3)O[C@H](CO)[C@H]2OC(=O)C=Cc2ccc(O)c(O)c2)[C@H](O)[C@H](O)[C@H]1O`, the inhibition [1, 16] is reported as -19.7% (inactive), the inhibition [1, 17] is reported as -7.94% and the inhibition [1, 18] is reported as -47.4%. It also gave an inhibition [1, 19] of -17.9%, an inhibition [1, 20] of -14.4% and an inhibition [1, 21] of -15.6%. The inhibition ([2]; BGB combo, at 5 µM) was -0.831%, the inhibition ([2]; at 0.5 µM) was 5.6% (inactive) and the inhibition ([2]; cisplatin combo, at 5 µM) was 41%. The inhibition [2, 22] was 2.02%, the inhibition [2, 23] was 15.9% and the inhibition ([2]; single agent, at 5 µM) was 21.8%. For the same compound, the inhibition ([3]; BGB IC20 combo, at 0.005 µM) was -21.2%, the inhibition ([3]; BGB IC40 combo, at 0.005 µM) was -5.21% and the inhibition ([3]; BGB IC40 combo, at 0.05 µM) was -11.9%. For the same compound, the inhibition ([3]; at 0.5 µM) was -18.6% (inactive), the inhibition ([3]; cisplatin combo, at 0.05 µM) was -17.7% and the inhibition ([3]; cisplatin combo, at 0.5 µM) was -31.1%. The inhibition ([3]; cisplatin combo, at 5 µM) was -7.59%, the inhibition [3, 24] was -11% and the inhibition ([4]; at 0.5 µM) was -31.7% (inactive). It also gave an inhibition [4, 19] of -26.1%, an inhibition [4, 25] of -49.4% and an inhibition [4, 26] of -50.3%. The inhibition ([5]; at 0.5 µM) was -2.22% (inactive), the inhibition [5, 27] was 11% and the inhibition [5, 28] was -2.54%. It also gave an inhibition [5, 29] of -24.2%, an inhibition [5, 30] of 13.7% and an inhibition ([5]; single agent, at 5 µM) of 14.4%. The inhibition ([6]; at 0.5 µM) was -20.3% (inactive), the inhibition [6, 31] was -22.9% and the inhibition [6, 32] was -10.2%. The inhibition ([7]; at 0.5 µM) was -12.4% (inactive), the inhibition [7, 33] was -18% and the inhibition [7, 34] was -15.8%. For the same compound, the inhibition ([8]; at 0.5 µM) was 2.22% (inactive), the inhibition [8, 35] was -13.4% and the inhibition [8, 36] was -3.75%. The inhibition ([9]; at 0.5 µM) was -23.2% (inactive), the inhibition [9, 25] was -31.6% and the inhibition [9, 26] was -36.7%. For the same compound, the inhibition ([10]; at 0.5 µM) was -13.3% (inactive), the inhibition [10, 37] was -5.37% and the inhibition [10, 38] was -8.31%. For the same compound, the inhibition [10, 39] was -39.6%, the inhibition [10, 40] was -30.4% and the inhibition [11, 41] was -4.79%. The inhibition ([11]; at 0.5 µM) was 2.12% (inactive), the inhibition [11, 42] was 23.8% and the inhibition [12] was 3.51% (inactive). The inhibition [12, 43] was -0.074%, the inhibition [12, 44] was 5.26% and the inhibition ([13]; at 0.5 µM) was -15.3% (inactive). It also gave an inhibition [13, 45] of -21.1%, an inhibition ([13]; cisplatin combination, at 5 µM) of -157% and an inhibition [13, 46] of -26.5%. For the same compound, the inhibition ([13]; single agent, at 5 µM) was -19.8%, the inhibition ([14]; at 0.5 µM) was -0.47% (inactive) and the inhibition ([14]; cisplatin combo, at 5 µM) was 8.1%. It also gave an inhibition [14, 47] of -349%, an inhibition [14, 25] of -0.428% and an inhibition ([14]; single agent, at 5 µM) of -0.98%. For the same compound, the inhibition ([15]; at 0.5 µM) was 3.16% (inactive), the inhibition [15, 22] was -11.9% and the inhibition [15, 23] was 9.28%. The inhibition ([15]; single agent, at 0.05 µM) was -3.32% and the inhibition ([15]; single agent, at 5 µM) was 19.3%.
With `O=C1C(=Cc2cccnc2)C(=O)c2ccccc21` the inhibition [1, 16] was -18.2% (inactive), the inhibition [1, 17] was -17.1% and the inhibition [1, 18] was 67.5%. For the same compound, the inhibition [1, 19] was -27.5%, the inhibition [1, 20] was -45.6% and the inhibition [1, 21] was -16.1%. The inhibition ([2]; BGB combo, at 5 µM) was -24.2%, the inhibition ([2]; at 0.5 µM) was -0.8% (inactive) and the inhibition ([2]; cisplatin combo, at 5 µM) was -15.7%. The inhibition [2, 22] was -14.2%, the inhibition [2, 23] was 14.1% and the inhibition ([2]; single agent, at 5 µM) was -16.1%. It also gave an inhibition ([3]; BGB IC20 combo, at 0.005 µM) of 0.337%, an inhibition ([3]; BGB IC40 combo, at 0.005 µM) of -13.1% and an inhibition ([3]; BGB IC40 combo, at 0.05 µM) of -4.84%. For the same compound, the inhibition ([3]; at 0.5 µM) was -25.7% (inactive), the inhibition ([3]; cisplatin combo, at 0.05 µM) was -10.2% and the inhibition ([3]; cisplatin combo, at 0.5 µM) was -37.3%. The inhibition ([3]; cisplatin combo, at 5 µM) was -28.8%, the inhibition [3, 24] was -20.5% and the inhibition ([4]; at 0.5 µM) was -8.72% (inactive). For the same compound, the inhibition [4, 19] was -20.3%, the inhibition [4, 25] was -8.61% and the inhibition [4, 26] was -32.8%. The inhibition ([5]; at 0.5 µM) was -5.81% (inactive), the inhibition [5, 27] was 0.006% and the inhibition [5, 28] was -4.06%. The inhibition [5, 29] was -17.7%, the inhibition [5, 30] was 0.224% and the inhibition ([5]; single agent, at 5 µM) was 6.13%. The inhibition ([6]; at 0.5 µM) was -26.6% (inactive), the inhibition [6, 31] was -25.9% and the inhibition [6, 32] was -22.2%. The inhibition ([7]; at 0.5 µM) was -8.47% (inactive), the inhibition [7, 33] was -12% and the inhibition [7, 34] was -5.96%. For the same compound, the inhibition ([8]; at 0.5 µM) was 0.75% (inactive), the inhibition [8, 35] was 2.81% and the inhibition [8, 36] was -5.97%. For the same compound, the inhibition ([9]; at 0.5 µM) was -15.3% (inactive), the inhibition [9, 25] was -19.2% and the inhibition [9, 26] was -18.7%. The inhibition ([10]; at 0.5 µM) was -13.9% (inactive), the inhibition [10, 37] was -13.8% and the inhibition [10, 38] was -19.4%. For the same compound, the inhibition [10, 39] was -27.6%, the inhibition [10, 40] was -23.4% and the inhibition [11, 41] was -3.65%. For the same compound, the inhibition ([11]; at 0.5 µM) was -0.75% (inactive), the inhibition [11, 42] was 4.94% and the inhibition [12] was 5.07% (inactive). The inhibition [12, 43] was -3.05%, the inhibition [12, 44] was 0.407% and the inhibition ([13]; at 0.5 µM) was -7.01% (inactive). The inhibition [13, 45] was -1.5%, the inhibition ([13]; cisplatin combination, at 5 µM) was -101% and the inhibition [13, 46] was -30.3%. For the same compound, the inhibition ([13]; single agent, at 5 µM) was 9.68%, the inhibition ([14]; at 0.5 µM) was -13.1% (inactive) and the inhibition ([14]; cisplatin combo, at 5 µM) was 4.14%. It also gave an inhibition [14, 47] of -19.1%, an inhibition [14, 25] of -37% and an inhibition ([14]; single agent, at 5 µM) of -5.07%. The inhibition ([15]; at 0.5 µM) was 3.87% (inactive), the inhibition [15, 22] was -10.3% and the inhibition [15, 23] was 9.52%. The inhibition ([15]; single agent, at 0.05 µM) was -45.6% and the inhibition ([15]; single agent, at 5 µM) was -28.3%.
